High-throughput results as filed in PubChem.
Rows were chosen to be rich in hits. Some 6.1% of all compounds tested hit in one or more screens of this group.
MKP-1 inh – human dual specificity phosphatase 1 inhibition | P28562 | recombinant MKP-1, OMFP hydrolysis fluorescence | inhibition, %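 (compounds tested at a single concentration somewhere between 10 and 100 µM)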 | 65,000 tested, 0.15% active;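 active = inhibition above about 50%, limit read from the data; inconclusive = inhibition over screen mean plus 3 SD, below that limit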;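 note: 0% = DMSO max control wells and 100% = wells with enzyme stopped by NaOH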
M1 agonist – agonists of M1 muscarinic receptor | CHO-M1 cells, Fluo-4 calcium fluorescence, agonist mode; hits give high values | B-score at 10 µM | 64,000 tested, 3% active | AID 626;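 active = fluorescence rise, raw or as B-score row- and column-corrected plate score, outside the 99.7% band of its plate's samples, either direction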
M1 antag – antagonists of rat M1 muscarinic receptor; P08482; CHO-M1 cells, Fluo-4 calcium, ACh EC80 antagonist mode; hits give low values; B-score at 10 µM; 64,000 tested, 3.4% active; AID 628;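 active = calcium fluorescence response, raw or row-and-column corrected B-score, differing from the plate sample mean either way at a set confidence level, mostly lower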
MMP13 inh – MMP13 (human) collagenase inhibition. P45452. 65,000 tested, 0.07% active. inhibition, % at 4 µM. MMP-13 fTHP FRET cleavage, Mca fluorescence;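 active = inhibition above the mean of compound-free control plate wells plus 3 SD, cut at about 14% in these data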;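 note: 0% = DMSO wells and 100% = wells with reference MMP-13 inhibitor after basal subtraction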
Hsp90 block – displaces geldanamycin probe from tumor Hsp90. P07900. NCI-N417 lysate Hsp90, Cy3B-geldanamycin FP displacement. inhibition, % at 30 µM. 64,000 tested, 0.35% active;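 active = inhibition above 50%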;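 note: 0% = tracer plus lysate wells and 100% = tracer alone without lysate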
Cdc25B inh – inhibitors of human Cdc25B phosphatase; recombinant Cdc25B, OMFP fluorescence Ex485/Em525; inhibition, %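 (compounds tested at 10 µM final in the well)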; 65,000 tested, 0.1% active; P30305; AID 368; in the data active = inhibition above about 50%
Target sequence (P30305 whole entry, looked up): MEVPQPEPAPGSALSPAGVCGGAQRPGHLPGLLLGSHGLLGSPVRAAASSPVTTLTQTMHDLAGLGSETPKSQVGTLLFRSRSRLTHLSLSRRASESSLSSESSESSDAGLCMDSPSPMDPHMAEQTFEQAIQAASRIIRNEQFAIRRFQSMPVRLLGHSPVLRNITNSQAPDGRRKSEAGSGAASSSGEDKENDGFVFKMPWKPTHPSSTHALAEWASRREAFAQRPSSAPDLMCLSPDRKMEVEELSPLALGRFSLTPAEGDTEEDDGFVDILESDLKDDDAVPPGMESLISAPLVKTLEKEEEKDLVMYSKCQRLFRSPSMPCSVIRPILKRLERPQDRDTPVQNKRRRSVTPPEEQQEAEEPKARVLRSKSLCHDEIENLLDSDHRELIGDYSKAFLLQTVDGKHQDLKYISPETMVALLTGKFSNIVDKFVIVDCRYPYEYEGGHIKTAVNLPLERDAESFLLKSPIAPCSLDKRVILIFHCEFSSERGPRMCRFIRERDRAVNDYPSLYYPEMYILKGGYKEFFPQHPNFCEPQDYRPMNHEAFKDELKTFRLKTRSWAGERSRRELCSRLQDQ
M1 ag confirm – rat M1 muscarinic agonism, confirmation. CHO-M1 cells, Fluo-4 calcium fluorescence, agonist mode; actives lie on both sides. shares compounds with M1 agonist. 1,700 tested, 19% active. fluorescence change (max-min) at 10 µM. AID 1488;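 active = fluorescence change differs from the solvent-only DMSO control mean at a set confidence level in both duplicate runs; inconclusive = differs from solvent-only control mean in just one of two runs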;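 note: an EC20 dose of acetylcholine follows compound addition during the same imaging run; raw fluorescence intensity difference in instrument units with no normalization to controls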
M4 agonist ctr – activates rat M4 receptor in counter-screen for M1 agonists. shares compounds with M1 agonist. CHO M4/Gqi5 cells, Fluo-4 calcium fluorescence, agonist mode; actives lie on both sides. fluorescence change (max-min) at 10 µM. 1,700 tested, 9% active;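 active = fluorescence change differing from the plate's solvent-only control wells at 99.7% confidence in both duplicates, whether higher or lower; inconclusive = differs from solvent controls in only one of two duplicates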
* marks the source's active call; other numbers are inactive results; ? = inconclusive; . = no result shown.

SMILES | MKP-1 inh | M1 agonist | M1 antag | MMP13 inh | Hsp90 block | Cdc25B inh | M1 ag confirm | M4 agonist ctr
CC(C)Cn1c(=O)n(C)c(=O)c2[nH]cnc21 | . | . | . | . | 7 | . | . | .
CC(=O)Nc1ccc(NC2=CC(=O)CC(C)(C)C2)cc1 | 0 | 11* | 0.22 | -4 | 3 | -3 | ? | -82
COC(=O)c1ccc(C2C(C(C)=O)=C(C)Nc3ncnn32)cc1 (configuration not stated) | 2 | -0.05 | -2.1 | 4 | -3 | -3 | . | .
Cc1ccc(-n2ncc(C(=O)NCc3ccc4c(c3)OCO4)c2NC(=O)c2ccco2)cc1C | 2 | 0.33 | 0.09 | 2 | -4 | -12 | . | .
COc1ccc2ccccc2c1/C=N/O | -2 | 5.6* | -1.3 | 1 | 0 | -18 | ? | -71*
COC(=O)c1ccc(C(=O)OC)c(NC(=O)CCC(=O)O)c1 | 0 | 4.2* | 1.2 | -32 | 0 | -3 | -7.7 | -16
COc1cccc(-c2cc(C(=O)Nc3cc(C)on3)no2)c1 | 10 | -0.17 | 0.19 | -1 | -3 | -5 | . | .
c1ccc2[nH]c(-c3ccnc4ccccc34)nc2c1 | 3 | 2.4* | -0.99 | -192 | -2 | -5 | -11 | -34
Cc1[nH]n(C(N)=S)c(=O)c1C(c1ccccc1)C(C#N)C#N (configuration not stated) | -25 | 0.67 | 0.29 | 0 | 3 | 2 | . | .
Cc1c(C(=O)Nc2cccc(Cl)c2)oc2ccc(S(=O)(=O)N3CCC4(CC3)OCCO4)cc12 | 34 | 3.6* | -1.3 | -3 | 0 | -4 | -3.4 | -20
O=C(NCCCN1CCOCC1)c1cc(-c2ccc(Br)cc2)on1 | 5 | 2.2* | -0.5 | 5 | -1 | -6 | ? | -44
CCCn1nc(-c2nnc(-c3ccc(C)c(C)c3)o2)c2ccccc2c1=O | 5 | 0.098 | 0.61 | 0 | 2 | 0 | . | .
Cc1c(C(=O)NCCC2=CCCCC2)oc2ccc(S(=O)(=O)N3CCC4(CC3)OCCO4)cc12 | 15 | 9* | -1.4 | 4 | -1 | -15 | -17 | ?
CCCCCCc1cc2cc(C(=O)NC)c(=N)oc2cc1O | -14 | 401* | -15* | -180 | -14 | -14 | 3193* | 2756*
O=C(CN1C(=O)C2C3C=CC(C3)C2C1=O)N1CC=C(c2ccccc2)CC1 (configuration not stated) | 4 | -1.6 | -0.35 | 6 | -3 | 5 | . | .
Cc1ccc(-n2c(=O)cc(NCc3cccnc3)[nH]c2=O)cc1 | 0 | -0.16 | 0.77 | 2 | -5 | -7 | . | .
COc1cc(NC(=O)c2cc3c(C)nc4ccccc4c3o2)cc(OC)c1OC | 34 | 3.5* | -0.94 | 7 | 1 | -4 | -14 | -11
COc1ccccc1CN(Cc1cc2c(C)ccc(C)c2[nH]c1=O)Cc1nnnn1Cc1ccco1 | 22 | . | . | -1 | -6 | -17 | . | .
CCOc1ccc(S(=O)(=O)N2CCCCC2)c2ccccc12 | 1 | 0.021 | -0.58 | 2 | -4 | -8 | . | .
COc1ccc(C)cc1-n1nnnc1SCc1cc(=O)n2cc(C)ccc2n1 | 12 | 5.2* | -1.9 | -6 | -3 | -14 | -18 | -35
CCOC(=O)C1=C(C)NC(=O)C1(NC(=O)c1cccnc1)C(F)(F)F (configuration not stated) | 7 | -0.43 | -1.2 | -2 | -1 | 1 | . | .
COc1cccc(-n2nnc3c(=O)n(CC(=O)N4CCC(Cc5ccccc5)CC4)cnc32)c1 | 7 | -0.24 | 0.23 | -2 | -1 | -7 | . | .
COc1cccc(C(=O)OCn2nnc3ccccc3c2=O)c1 | 9 | 2.2* | -0.13 | 0 | -2 | 4 | -25 | -21
COC(=O)c1ccc2nc(C(F)(F)F)[nH]c2c1 | -19 | -1.1 | 0.6 | -3 | -3 | 0 | . | .
OC1C[N+]2(CCCCC2)C1 | -11 | -0.038 | 0.64 | 6 | -2 | 2 | . | .
SMILES | MKP-1 inh | M1 agonist | M1 antag | MMP13 inh | Hsp90 block | Cdc25B inh | M1 ag confirm | M4 agonist ctr
CC1=C(CC(=O)O)c2cc(F)ccc2/C1=C\c1ccc(S(C)=O)cc1 (configuration not stated) | . | . | . | . | -3 | . | . | .
O=C(Nc1ccc2c(c1)OCO2)C1Cc2ccccc2CN1S(=O)(=O)c1cccs1 (configuration not stated) | 35 | 5.5* | -1.2 | -5 | -4 | 29 | -0.26 | -21
CCN(CC)C(=O)C1CCCN(C/C(C)=C/c2ccccc2)C1 (configuration not stated) | 0 | 0.62 | 0.04 | 4 | 4 | -10 | . | .
CCn1c(=O)cc(SCC(=O)NCCCN2CCN(c3ccccc3F)CC2)c2ccccc21 | 11 | -0.16 | -1.5 | -5 | -2 | -12 | . | .
COc1ccc(S(=O)(=O)N2CCCC(C(=O)NCc3ccccn3)C2)cc1 (configuration not stated) | -5 | 0.29 | -0.75 | -4 | -1 | 4 | . | .
CCCSc1nc2c(cnn2-c2ccccc2)c(=O)[nH]1 | 3 | 0.96 | 0.13 | 0 | 0 | -2 | . | .
O=C(Nc1cccc(-c2cn3cccnc3n2)c1)c1ccc2c(c1)OCO2 | 10 | 3* | 0.72 | -157 | -4 | 3 | ? | ?
Cc1cc(C)cc(NC(=O)C2CCCN(c3nc(C)cc(C)n3)C2)c1 (configuration not stated) | 8 | 0.52 | 0.2 | -2 | -1 | -7 | . | .
CCOC(=O)C1CCCN(C(=O)CN2CCN(Cc3ccc(Cl)cc3)C2=O)C1 (configuration not stated) | 24 | 23* | -0.44 | -1 | -1 | 4 | 202* | -51
CCc1nc(OCCN(CC)CC)c2oc3ccccc3c2n1 | 1 | -0.057 | -0.85 | -2 | 0 | -1 | . | .
Cc1cccc(N2CCN(C(=O)c3ccc(CS(=O)(=O)c4ccccc4C)o3)CC2C)c1 (configuration not stated) | 24 | 9.2* | -2.2* | 0 | 1 | -22 | ? | -30
O=C(C1CCN(c2nnc(-n3cccc3)s2)CC1)N1CCN(Cc2ccc3c(c2)OCO3)CC1 | 1 | -2.6* | -1.3 | -2 | -1 | 5 | -12 | -62
Cc1cc(C(=O)N2CCN(c3ncccn3)CC2)cs1 | -6 | 0.17 | 0.7 | -4 | -5 | -10 | . | .
CCOC(=O)CSc1nc(N(C)C)nc(N(C)C#N)n1 | -19 | 0.91 | 0.69 | -32 | -5 | 0 | . | .
CN1C(=O)c2cccc(NCCCN3C(=O)c4ccccc4C3=O)c2C1=O | -21 | 4.8* | 1.1 | 3 | 0 | -11 | 8.1 | 16
COc1ccc(C2=NO[C@@H]3C(=O)N(C4CCCCC4)C(=O)[C@H]23)cc1OC | -11 | 18* | 0.041 | 0 | -1 | 0 | -10 | -28
CCc1ccc(Cn2nnc(C(=O)NCc3ccccc3OC)c2N)cc1 | -9 | 2.2* | 0.14 | 5 | -6 | 6 | -29 | -23
